49 compounds from PubChem BioAssay AID1851 (National Center for Advancing Translational Sciences (NCATS), 2009) can be followed below.

Values joined by “and” are separate entries in the source; they are usually repeats but may differ in a detail not shown here. Equal entries are not always repeated. Out of some 16,000 compounds screened, about 5,700 (36%) were called active. Roughly 24% stayed inconclusive and do not appear here. The list shows a part of the results. Values without a mark were called inactive. Calls come from the whole dose curve; as a rule, active = well fitted curve in the direction sought with a large enough effect; inconclusive = small, poorly fitted or top-dose-only effect, or effect the other way; inactive = no such curve, though single readings can be large or run the other way.
% is set by controls: 0 for no effect and ±100 for the full control effect.

Cytochrome P450 1A2 (Homo sapiens), sequence (P05177 whole entry, looked up): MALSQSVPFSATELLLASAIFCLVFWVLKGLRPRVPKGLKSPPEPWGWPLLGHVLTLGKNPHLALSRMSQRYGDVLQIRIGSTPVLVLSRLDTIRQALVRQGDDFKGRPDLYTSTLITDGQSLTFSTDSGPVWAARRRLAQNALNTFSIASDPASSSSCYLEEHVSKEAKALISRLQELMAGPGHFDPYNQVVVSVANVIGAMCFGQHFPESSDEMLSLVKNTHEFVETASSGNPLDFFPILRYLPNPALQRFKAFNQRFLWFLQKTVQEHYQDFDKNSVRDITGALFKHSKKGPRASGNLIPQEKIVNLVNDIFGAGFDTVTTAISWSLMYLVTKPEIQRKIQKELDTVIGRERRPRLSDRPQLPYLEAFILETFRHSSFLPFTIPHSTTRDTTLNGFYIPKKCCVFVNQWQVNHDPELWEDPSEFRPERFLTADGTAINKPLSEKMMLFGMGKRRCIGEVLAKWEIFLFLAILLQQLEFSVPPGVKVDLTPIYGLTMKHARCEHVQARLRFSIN

This assay concerns the target Cytochrome P450 1A2 (Homo sapiens) (UniProt P05177). As to the kind of experiment: Cytochrome panel assay with activity outcomes. To be noted: recombinant CYP, pro-luciferin dealkylation, luminescence, p450-cyp1a2; series mostly up to 57.1 µM; activity, negative = inhibition: at the top concentration.
`CN(C)c1ccc(-c2nc3n(n2)C(c2cccnc2)C2=C(CC(C)(C)CC2=O)N3)cc1` (centres undefined): the half-maximal activity concentration (AC50) (in general, the concentration at which the activity in the assay is half-maximal) is 3.16 µM (active).

Regarding `CCOC(=O)C(=CNc1cccc(C)c1C)C(=O)OCC`, the AC50 entry is “inactive”.

On to `Cc1cc(=Nc2ccc3c(c2)c(N)cc(C)[n+]3C)nc(N)n1C`, for which the activity, negative = inhibition was -5.28% [at 2.29 µM].

Regarding `C/C(CCN1CCc2nc(-c3ccccc3)c(-c3ccccc3)cc2C1)=N\O[C@@H](C)c1cn([C@H](CO)Cc2ccccc2)nn1`, the activity, negative = inhibition was 1.6% [at 11.4 µM] and -0.819% [at 11.4 µM].

`CC1=NN(c2ccccc2)C(=O)[C@@H]1N=Nc1ccc(S(N)(=O)=O)cc1`: the concentration at half-maximal activity (AC50) was 1.26 µM (active).

For the compound `COc1ccccc1-c1nc(Nc2ccncc2)c2ccccc2n1`, the AC50 was 0.316 µM (active).

For `CS(=O)(=O)N1CCC[C@@]2(CCN(Cc3nccs3)C2)C1`, the “activity, negative = inhibition” value was 3.08%.

On to `CCOC(=O)c1c(NC(=O)Cn2cc([N+](=O)[O-])cn2)sc2c1CCC2`, for which the concentration at half-maximal activity (AC50) is 2.82 µM (active).

On to `CCCCNC(=O)C1CC(=O)N(c2ccc(OC)cc2)C1c1ccc(OC)cc1` (centres undefined), for which the “activity, negative = inhibition” value is 1.32%.

Regarding `CC(=O)N1CCc2cc(S(=O)(=O)CCC(=O)Nc3c(C)n(C)n(-c4ccccc4)c3=O)ccc21`, the “activity, negative = inhibition” value is -24.8%.

As for `O=C1c2ccccc2C(=O)N1CCCCN(C(=O)c1ccc([N+](=O)[O-])cc1)c1ccc(Cl)cc1`, the “activity, negative = inhibition” value is -16.4%.

Regarding `Nc1nc(=O)c2[nH]cnc2n1O`, the activity, negative = inhibition was -12.4% [at 11.4 µM].

Regarding `c1ccc(-c2ccc(N3CCCC4(CCNCC4)C3)cc2)cc1`, the AC50 is 10 µM (active).

As to `CC(C)(CN)CN`, the activity, negative = inhibition is 2.94% [at 11.4 µM].

On to `COC(=O)CSc1nc(C)cc(C(F)(F)F)c1C#N`, for which the AC50 was 2 µM (active).

Regarding `Cc1sc2nc(C3CC3)nc(SCC(=O)N3CC(=O)Nc4ccccc43)c2c1C`, the concentration at half-maximal activity (AC50) is 6.31 µM (active).

Consider `Cc1ccc(C(=O)C(OC(=O)CN2C(=O)c3ccccc3C2=O)c2ccccc2)cc1` (centres undefined), for which the “activity, negative = inhibition” value is 23%.

`O=C(Nc1cccc(OC(=O)c2cccnc2)c1)c1cccnc1`: the AC50 was 7.08 µM (active).

Turning to `Brc1ccc(-c2csc(N3CCC(c4ccccc4)C3)n2)cc1` (centres undefined), the concentration at half-maximal activity (AC50) is 2.51 µM (active).

Take `CCCCCc1nnc(NC(=O)C(=O)OCC)s1`: the “activity, negative = inhibition” value is -18%.

Take `Cc1noc(N)c1C(=O)Nc1ccc(F)cc1`: the AC50 was 8.91 µM (active).

In the case of `CC(NC(=O)Cn1cnc([N+](=O)[O-])n1)c1ccccc1` (centres undefined), the “activity, negative = inhibition” value is 3.46%.

For the compound `COc1cccc(NC(=O)c2oc3ccccc3c2NC(C)=O)c1`, the AC50 is 2.51 µM (active).

For `CC(C)NC(=O)N1CCCC2(CCN(C(=O)c3csnn3)CC2)C1`, the “activity, negative = inhibition” value was -2.35%.

With `O=C(CCc1ccc(S(=O)(=O)NC2CCCCC2)cc1)N(Cc1ccccc1)Cc1ccccc1`, the AC50 is 1.58 µM (active).

With `c1csc(CNc2ncncc2-c2ccc3c(c2)OCO3)c1`, the AC50 is 0.2 µM (active).

Turning to `Cc1ccc2nc(SCc3nc4c(cnn4-c4ccccc4)c(=O)[nH]3)[nH]c2c1`, the concentration at half-maximal activity (AC50) is 12.6 µM (active).

For `CSc1ccc2c(c1)N(CC[C@H]1CCCCN1C)c1ccccc1S2`, the AC50 is 7.94 µM (active).

Regarding `CCOc1ccc(/C(O)=C2/C(=O)C(=O)N(CCCn3ccnc3)C2c2cccs2)cc1Cl` (centres undefined), the AC50 was 15.8 µM (active).

For the compound `CO/N=C(\C(=O)N[C@@H]1C(=O)N2C(C(=O)O)=C(COC(C)=O)CS[C@@H]12)c1csc(N)n1`, the “activity, negative = inhibition” value was -6.57%.

With `O=[N+]([O-])c1cc(Cl)cc2c1nc(NCCO)c1ccccc12`, the AC50 is 0.02 µM (active).

With `Cc1cc(C(F)(F)F)n2nc(-c3cnn(C)c3C(F)(F)F)c(Cl)c2n1`, the AC50 is 0.178 µM (active).

Turning to `Cn1c(=O)c2c(n(Cc3ccccc3)c1=O)NC(=O)C2CC(=O)NCc1cccc(Cl)c1` (centres undefined), the “activity, negative = inhibition” value is 15.8%.

Turning to `CCOc1ccc(/C(O)=C2/C(=O)C(=O)N(CCOCCO)C2c2cccnc2)cc1` (centres undefined), the “activity, negative = inhibition” value is -14.1%.

Regarding `c1ccc2c(-n3ccnc3)nc(-c3ccoc3)nc2c1`, the concentration at half-maximal activity (AC50) is 0.501 µM (active).

On to `S=C(Nc1ccccc1)Nc1nccs1`, for which the half-maximal activity concentration (AC50) was 0.794 µM (active).

As to `COc1ccccc1NC(=S)NCCc1ccccc1`, the half-maximal activity concentration (AC50) is 12.6 µM (active).

Regarding `Cc1ccc(-n2c(C)cc(C(=O)CSc3n[nH]c(N)n3)c2C)cc1`, the “activity, negative = inhibition” value is -12.6%.

For the compound `COc1ccc2c(c1)Cc1cc(N=[N+]([O-])c3ccc4c(c3)Cc3cc(OC)ccc3-4)ccc1-2`, the half-maximal activity concentration (AC50) was 1.58 µM (active).

With `Cn1cccc1C(=O)N1CCC2(CCCN(Cc3ccccc3)C2)CC1`, the “activity, negative = inhibition” value was -2.19%.

For the compound `O=C(O)c1nnsc1-c1csnn1`, the activity, negative = inhibition was -3.7% [at 11.4 µM].

As for `COC(=O)c1cc(NC(=O)N2c3ccccc3Sc3ccccc32)cc(C(=O)OC)c1`, the half-maximal activity concentration (AC50) was 3.16 µM (active).

In the case of `O=C(NNC(=O)C1CCN(S(=O)(=O)c2ccc(Cl)cc2)CC1)c1ccc(Cl)cc1`, the “activity, negative = inhibition” value is 10.9%.

Take `CCCC(c1cc(C(C)(C)C)c(O)cc1C)c1cc(C(C)(C)C)c(O)cc1C`: the activity, negative = inhibition was -12.3% [at 2.29 µM].

With `O=C(c1cc(-c2ccc(Cl)cc2Cl)on1)N1CCN(C(=O)c2ccco2)CC1`, the AC50 is 15.8 µM (active).

As to `CCN=C1NN=C(c2ccc(C)cc2)CS1`, the AC50 was 20 µM (active).

As to `COc1cc(CN2CCN(C(=O)CC(C)C)CC2)cc(OC)c1OC`, the “activity, negative = inhibition” value is -13.1%.

As for `CCNC(=S)N1CC(C)OC(C)C1` (centres undefined), the “activity, negative = inhibition” value was -21.6%.

As to `C[C@@]1(C(=O)O)CCC[C@@H]1C(=O)O`, the activity, negative = inhibition was -9.8% [at 2.29 µM].
